Reference: PubChem BioAssay AID1159580 (chemical genetic matrix, 2015)
Hit rate of the full screen: of about 5,500 compounds, about 2,000 (36%) were called active. Roughly 18% stayed inconclusive and do not appear here. No stated cut-off is given here; in the data, active means normalized growth mostly below about 0.91 (no sharp cut-off); inconclusive means no clear call, values can overlap the other calls; inactive means mostly above about 0.92. The list shows a part of the results.

Test: chemical genetic growth profiling, strain panel (AID 1159580);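 further: tested at 20 µM; growth read once vehicle control cultures reached saturation at 30 °C; 1 = growth at the plate median or of vehicle wells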
Settings: S. cerevisiae deletion strains, growth OD

Measured: normalized growth

N#C/C(=N/Nc1ccccc1Cl)S(=O)(=O)c1ccc(Cl)cc1
inactive: locus YAR019C, strain CDC15, stronger effect = lower value 0.976 | locus YBL105C, strain PKC1, stronger effect = lower value 0.97 | locus YBR135W, strain CKS1, stronger effect = lower value 0.964 | locus YBR136W, strain MEC1, stronger effect = lower value 0.968 | locus YBR160W, strain CDC28, stronger effect = lower value 0.969 | locus YDL017W, strain CDC7, stronger effect = lower value 0.976 | locus YDL028C, strain MPS1, stronger effect = lower value 0.975 | locus YDL101C, strain DUN1, stronger effect = lower value 0.978 | locus YDL108W, strain KIN28, stronger effect = lower value 0.977 | locus YDL132W, strain cdc53, stronger effect = lower value 0.971 | locus YDL214C, strain PRR2, stronger effect = lower value 0.889 | locus YDR052C, strain DBF4, stronger effect = lower value 0.966 | locus YDR054C, strain cdc34, stronger effect = lower value 0.966 | locus YDR226W, strain ADK1, stronger effect = lower value 0.974 | locus YDR477W, strain SNF1, stronger effect = lower value 0.889 | locus YER123W, strain YCK3, stronger effect = lower value 0.882 | locus YER133W, strain GLC7, stronger effect = lower value 0.909 | locus YFL009W, strain cdc4, stronger effect = lower value 0.968 | locus YFL029C, strain CAK1, stronger effect = lower value 0.969 | locus YFR003C, strain YPI1, stronger effect = lower value 0.973 | locus YFR019W, strain FAB1, stronger effect = lower value 0.859 | locus YFR028C, strain CDC14, stronger effect = lower value 0.95 | locus YGR040W, strain KSS1, stronger effect = lower value 0.889 | locus YGR052W, strain FMP48, stronger effect = lower value 0.869 | locus YGR092W, strain DBF2, stronger effect = lower value 0.715 | locus YHR030C, strain SLT2, stronger effect = lower value 0.916 | locus YHR079C, strain IRE1, stronger effect = lower value 0.955 | locus YHR082C, strain KSP1, stronger effect = lower value 0.918 | locus YHR205W, strain SCH9, stronger effect = lower value 0.866 | locus YIL147C, strain SLN1, stronger effect = lower value 0.968 | locus YJL095W, strain BCK1, stronger effect = lower value 0.852 | locus YJL128C, strain PBS2, stronger effect = lower value 0.944 | locus YJL157C, strain FAR1, stronger effect = lower value 0.909 | locus YJR016C, strain ILV3, stronger effect = lower value 0.974 | locus YJR066W, strain TOR1 (second series), stronger effect = lower value 0.877 | locus YJR066W, strain TOR1, stronger effect = lower value 0.962 | locus YKL048C, strain ELM1, stronger effect = lower value 0.886 | locus YKL067W, strain YNK1, stronger effect = lower value 0.911 | locus YKL101W, strain HSL1, stronger effect = lower value 0.835 | locus YKL193C, strain SDS22, stronger effect = lower value 0.976 | locus YKL203C, strain TOR2, stronger effect = lower value 0.943 | locus YLR113W, strain HOG1, stronger effect = lower value 0.877 | locus YLR133W, strain CKI1, stronger effect = lower value 0.847 | locus YLR403W, strain SFP1, stronger effect = lower value 0.811 | locus YML070W, strain DAK1, stronger effect = lower value 0.883 | locus YMR001C, strain CDC5, stronger effect = lower value 0.969 | locus YMR205C, strain PFK2 (second series), stronger effect = lower value 0.918 | locus YMR277W, strain FCP1, stronger effect = lower value 0.973 | locus YNL006W, strain LST8, stronger effect = lower value 0.979 | locus YNL020C, strain ARK1, stronger effect = lower value 0.828 | locus YNL161W, strain CBK1, stronger effect = lower value 0.971 | locus YNL183C, strain NPR1, stronger effect = lower value 0.94 | locus YNL207W, strain RIO2, stronger effect = lower value 0.954 | locus YNL222W, strain SSU72, stronger effect = lower value 0.977 | locus YNL307C, strain MCK1 (second series), stronger effect = lower value 0.787 | locus YOL078W, strain AVO1, stronger effect = lower value 0.968 | locus YOL136C, strain PFK27, stronger effect = lower value 0.832 | locus YOR061W, strain CKA2, stronger effect = lower value 0.851 | locus YOR119C, strain RIO1, stronger effect = lower value 0.957 | locus YOR231W, strain MKK1, stronger effect = lower value 0.895 | locus YOR329C, strain SCD5, stronger effect = lower value 0.979 | locus YPL031C, strain PHO85, stronger effect = lower value 0.856 | locus YPL153C, strain RAD53, stronger effect = lower value 0.889 | locus YPL204W, strain HRR25, stronger effect = lower value 0.814 | locus YPL209C, strain IPL1, stronger effect = lower value 0.975 | locus YPL256C, strain CLN2, stronger effect = lower value 0.939 | locus YPR025C, strain CCL1, stronger effect = lower value 0.978 | locus YPR106W, strain ISR1, stronger effect = lower value 0.966 | locus YPR111W, strain DBF20, stronger effect = lower value 0.961 | strain NNK1, stronger effect = lower value 0.952 | strain TSCII, stronger effect = lower value 0.956
